Compound activity: PubChem BioAssay, several laboratories
NOD2-RIPK2 inh = NOD2-RIPK2 binding disruptors in cells, primary screen, fluorescence, CHO cells, BLA complementation; CCF4 ratio; Receptor-interacting serine/threonine-protein kinase 2 (Homo sapiens), O43353; inhibition, % at 4.98 µM; 360,000 compounds, 0.38% hits; in the data active = inhibition above about 21%
HTR2A ag = mouse Htr2a agonists via beta-arrestin recruitment, primary screen, cell-based, luminescence; 5-hydroxytryptamine receptor 2A (Mus musculus), P35363; CHO-K1 mHTR2A beta-arrestin complementation; percent of 30 µM serotonin response; activation, % at 7.6 µM; 360,000 compounds, 0.66% hits;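 active = activation above a run cutoff, the mean activation of all tested compounds plus 3 SD, cut at about 14% in these data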
LANA-H2A inh = blockers of LANA interaction with H2A/H2B – biochemical, FP readout, HTS, primary screen; Protein LANA1 (Human herpesvirus 8 type P (isolate GK18)), Q9QR71; cell-free LANA-H2A/H2B peptide, fluorescence polarization; inhibition, % (concentration not given with the values); 320,000 compounds, 0.6% hits; in the data active = inhibition mostly above about 10%, no sharp cut-off; inactive = mostly below about 6.7%
TLR9-MyD88 inh = inhibitors of TLR9-MyD88 association in cells, primary screen, cell-based, CHO, BLA complementation, fluorescence; CCF4 FRET ratio; inhibition, % at 4.98 µM; 340,000 compounds, 0.21% hits;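 active = inhibition above the mean over all tested compounds plus 3 SD, cut at about 21% in these data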
Rtt109 HAT inh = inhibitors of C. albicans Rtt109/Vps75 HAT, primary screen, biochemical, ThioGlo CoA-SH fluorescence, plate reader. purified Rtt109/Vps75, 4 h. inhibition, % at 34.9 µM. Histone acetyltransferase RTT109 (Candida albicans (strain SC5314 / ATCC MYA-2876)), …. 330,000 compounds, 0.16% hits;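 active = inhibition of at least 50% in every replicate; inconclusive = best replicate reaches 50% inhibition but some replicates fall short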
TLR4-MyD88 BLA = inhibitors of TLR4-MyD88 association in cells, primary screen, cell-based, HeLa CL3-4, BLA complementation, FRET ratio; Toll-like receptor 4 (Homo sapiens) + Myeloid differentiation primary response protein …; HeLa CL3-4 TLR4/MyD88 BLA complementation; inhibition, % at 8.4 µM; 200,000 compounds, 0.18% hits; AID 861, 2007; in the data active = inhibition above about 25%
Target sequence (O00206 whole entry, looked up): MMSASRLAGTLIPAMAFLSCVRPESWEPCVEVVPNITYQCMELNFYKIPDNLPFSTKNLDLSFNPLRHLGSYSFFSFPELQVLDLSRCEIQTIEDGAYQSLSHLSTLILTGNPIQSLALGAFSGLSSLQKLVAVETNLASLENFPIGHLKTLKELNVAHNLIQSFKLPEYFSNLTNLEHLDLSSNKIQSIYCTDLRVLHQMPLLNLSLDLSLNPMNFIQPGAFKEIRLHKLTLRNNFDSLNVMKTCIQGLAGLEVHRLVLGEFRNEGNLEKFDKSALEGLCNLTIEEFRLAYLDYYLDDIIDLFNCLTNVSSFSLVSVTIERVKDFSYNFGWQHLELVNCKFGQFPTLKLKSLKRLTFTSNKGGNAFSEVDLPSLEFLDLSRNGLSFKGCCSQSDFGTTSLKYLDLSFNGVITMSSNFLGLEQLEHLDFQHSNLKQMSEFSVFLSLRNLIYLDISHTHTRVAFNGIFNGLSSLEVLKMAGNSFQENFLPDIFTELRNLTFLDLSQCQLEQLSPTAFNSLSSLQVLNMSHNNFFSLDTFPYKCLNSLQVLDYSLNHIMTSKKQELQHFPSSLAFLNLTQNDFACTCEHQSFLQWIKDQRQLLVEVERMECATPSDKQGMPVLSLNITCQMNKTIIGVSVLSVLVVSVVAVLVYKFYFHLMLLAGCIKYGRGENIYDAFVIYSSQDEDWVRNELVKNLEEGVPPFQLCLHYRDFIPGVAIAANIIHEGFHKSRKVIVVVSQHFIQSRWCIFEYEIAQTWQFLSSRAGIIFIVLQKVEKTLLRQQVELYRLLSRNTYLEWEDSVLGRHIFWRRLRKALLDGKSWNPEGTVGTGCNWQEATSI
Target sequence (Q99836 whole entry, looked up): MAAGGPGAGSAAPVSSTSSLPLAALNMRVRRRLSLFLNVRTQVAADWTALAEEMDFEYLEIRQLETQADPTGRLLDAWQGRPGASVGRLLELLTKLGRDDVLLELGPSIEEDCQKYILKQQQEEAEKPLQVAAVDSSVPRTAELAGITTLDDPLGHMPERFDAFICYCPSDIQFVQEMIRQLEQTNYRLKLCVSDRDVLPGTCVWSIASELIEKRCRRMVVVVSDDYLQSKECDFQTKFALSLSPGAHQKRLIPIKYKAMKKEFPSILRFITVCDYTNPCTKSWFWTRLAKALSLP
A number is an active result. Rows were chosen to be rich in hits. Some 1.8% of all compounds tested hit in one or more screens of this group.

Screening CC1(C(=O)NS(=O)(=O)c2ccccc2)CCN1C(=O)Cc1cccs1 (stereo unspecified) returned NOD2-RIPK2 inh inactive and HTR2A ag inactive.
Screening CCOC(=O)c1oc2cc(O)cc(C)c2c(=O)c1-c1cscn1 returned NOD2-RIPK2 inh inactive, HTR2A ag inactive, LANA-H2A inh 26, TLR9-MyD88 inh inactive, Rtt109 HAT inh inactive and TLR4-MyD88 BLA inactive.
For CCOC(=O)C1(C)CCCN1C(=O)c1csnn1 (stereo unspecified) the results were NOD2-RIPK2 inh inactive and HTR2A ag inactive.
Screening Cc1ccc2nc(N(CCCN(C)C)C(=O)c3ccc(S(=O)(=O)N(C)C)cc3)sc2c1 returned NOD2-RIPK2 inh inactive, HTR2A ag inactive, LANA-H2A inh inactive, TLR9-MyD88 inh inactive, Rtt109 HAT inh inactive and TLR4-MyD88 BLA inactive.
For Cc1ccccc1NC(=O)CCN1C(=O)c2ccccc2C1=O the results were NOD2-RIPK2 inh inactive, HTR2A ag inactive, LANA-H2A inh inactive, TLR9-MyD88 inh inactive and Rtt109 HAT inh inactive.
CC(C)NC(=O)c1sc(=S)n2c1[nH]c(=O)c1ccc(C(=O)NCCc3ccc(Cl)cc3)cc12 was read as NOD2-RIPK2 inh inactive, HTR2A ag inactive, LANA-H2A inh inactive, TLR9-MyD88 inh inactive and Rtt109 HAT inh inactive.
For CCCCCCCCN1C(=O)[C@H](CC(=O)N2CCCC2)C[C@@]2(C(=O)OC)CCCCC=C12 the results were NOD2-RIPK2 inh inactive and HTR2A ag inactive.
Screening C=CCNC(=O)c1sc(=S)n(-c2ccc(C(=O)OCC)cc2)c1N returned NOD2-RIPK2 inh inactive, HTR2A ag inactive, LANA-H2A inh 40, TLR9-MyD88 inh inactive, Rtt109 HAT inh inactive and TLR4-MyD88 BLA inactive.
For CC1(C)CC(=O)C=C(c2n[nH]nc2C2CC2)C1 the results were NOD2-RIPK2 inh inactive, HTR2A ag inactive and TLR9-MyD88 inh inactive.
`CCOc1ccc(OCc2ccc(C(=O)N3CCc4ccccc4C3)o2)cc1` gave NOD2-RIPK2 inh inactive, HTR2A ag 15.4, LANA-H2A inh inactive, TLR9-MyD88 inh inactive, Rtt109 HAT inh inactive and TLR4-MyD88 BLA inactive.
Screening CCCCCN=C(N)N/N=C/c1c[nH]c2ccc(OC)cc12 returned NOD2-RIPK2 inh inactive, HTR2A ag inactive, LANA-H2A inh inactive, TLR9-MyD88 inh inactive and Rtt109 HAT inh 77.6.
For C[C@H](NC(N)=O)C(=O)Nc1ccc(OCc2ccccc2)cc1 the results were NOD2-RIPK2 inh inactive, HTR2A ag inactive, LANA-H2A inh 12, TLR9-MyD88 inh inactive, Rtt109 HAT inh inactive and TLR4-MyD88 BLA inactive.
For Cc1csc(N=Cc2ccc([N+](=O)[O-])o2)n1 the results were NOD2-RIPK2 inh inactive, HTR2A ag inactive and TLR9-MyD88 inh inactive.
CCCCOc1ccc2ccccc2c1C=O was read as NOD2-RIPK2 inh inactive, HTR2A ag inactive, LANA-H2A inh inactive, TLR9-MyD88 inh inactive, Rtt109 HAT inh inactive and TLR4-MyD88 BLA inactive.
For CC(=O)Nc1cccc(Oc2nc(NCCN(C)C)nc3ccsc23)c1 the results were NOD2-RIPK2 inh inactive and HTR2A ag inactive.
`O=C(NNC(=O)c1ccccc1[N+](=O)[O-])c1ccc(NC(=O)c2ccccc2)cc1` gave NOD2-RIPK2 inh inactive, HTR2A ag inactive, LANA-H2A inh inactive, TLR9-MyD88 inh inactive and Rtt109 HAT inh inactive.
COc1ccc(C2C=C(c3ccc(Cl)cc3)Nc3nc(NC(C)=O)nn32)cc1 (stereo unspecified) was read as LANA-H2A inh inactive and TLR4-MyD88 BLA inactive.
Screening Cc1ccc(S(=O)(=O)c2nc(-c3ccccc3)oc2N2CCC(C(N)=O)CC2)cc1 returned NOD2-RIPK2 inh inactive, HTR2A ag inactive, LANA-H2A inh inactive, TLR9-MyD88 inh inactive and Rtt109 HAT inh 56.
For Cn1cccc1/C=C1\SC(=S)N(NC(=O)c2ccccc2)C1=O the results were NOD2-RIPK2 inh inactive, HTR2A ag inactive, LANA-H2A inh active, TLR9-MyD88 inh inactive, Rtt109 HAT inh inactive and TLR4-MyD88 BLA inactive.
Screening CC1CCCN(c2ccc3nncn3n2)C1 (stereo unspecified) returned NOD2-RIPK2 inh inactive, HTR2A ag inactive, LANA-H2A inh inactive, TLR9-MyD88 inh inactive and Rtt109 HAT inh inactive.
For O=C(Nc1cc([N+](=O)[O-])ccc1F)C1CC1 the results were NOD2-RIPK2 inh inactive, HTR2A ag inactive, LANA-H2A inh 29, TLR9-MyD88 inh inactive, Rtt109 HAT inh inactive and TLR4-MyD88 BLA inactive.
Screening CCC(=O)N(C)C[C@H]1Oc2cc(-c3ccccc3F)ccc2S(=O)(=O)N([C@H](C)CO)C[C@H]1C returned NOD2-RIPK2 inh inactive, HTR2A ag inactive and TLR9-MyD88 inh inactive.
Screening O=C1C=CC(=O)N1Cc1ccccc1 returned NOD2-RIPK2 inh inactive, HTR2A ag 18, LANA-H2A inh inactive, TLR9-MyD88 inh inactive and Rtt109 HAT inh inactive.
Cn1nc(C(C)(C)C)cc1C(=O)N1CCCC(c2cc(C(=O)Nc3ccccc3Cl)no2)C1 (stereo unspecified) was read as NOD2-RIPK2 inh inactive and HTR2A ag inactive.
Screening CC(C(=O)Nc1ccc(S(=O)(=O)N2CCCCC2)cc1)N1CCN(c2ccccn2)CC1 (stereo unspecified) returned LANA-H2A inh 138 and TLR4-MyD88 BLA inactive.
Cc1cc(C)c2cc(CN(Cc3ccco3)C(=S)NCC3CCCO3)c(=O)[nH]c2c1 (stereo unspecified) was read as NOD2-RIPK2 inh inactive, HTR2A ag inactive, LANA-H2A inh 20, TLR9-MyD88 inh inactive, Rtt109 HAT inh inactive and TLR4-MyD88 BLA inactive.
Cc1ccc(NC(=O)c2noc3c2CCCCC3)cc1 was read as NOD2-RIPK2 inh inactive, HTR2A ag inactive, LANA-H2A inh 8.5, TLR9-MyD88 inh inactive, Rtt109 HAT inh inactive and TLR4-MyD88 BLA inactive.
`CCN(CC)c1ccc2c(c1)CCCN2` gave LANA-H2A inh 20.3 and TLR4-MyD88 BLA inactive.
CC1(C)N=C(SCC(=O)Nc2ccccc2)C(c2ccc(Cl)cc2)=N1 was read as NOD2-RIPK2 inh inactive, HTR2A ag inactive, LANA-H2A inh inactive, TLR9-MyD88 inh inactive, Rtt109 HAT inh inactive and TLR4-MyD88 BLA inactive.
`COc1cc(CNc2ccc(C)c(C)c2)cc(OC)c1OC` gave NOD2-RIPK2 inh inactive, HTR2A ag inactive, LANA-H2A inh 5.5, TLR9-MyD88 inh inactive, Rtt109 HAT inh inactive and TLR4-MyD88 BLA inactive.
For Cc1cccc(Cn2cc(/C=C/[N+](=O)[O-])c3ccccc32)c1 the results were NOD2-RIPK2 inh inactive, HTR2A ag inactive, LANA-H2A inh inactive, TLR9-MyD88 inh inactive and TLR4-MyD88 BLA inactive.
